KB-V1 cytotox: kills drug-selected multidrug resistant KB-V1 cells; KB-V1 MDR cells viability, CellTiter-Glo, 72 h; Potency, µM (top dose mostly 46.1 µM), most hits filed as cytotoxic; hit rate 3.4% among 400,000; AID 1347076; note: % is set by controls: 0 for no effect and ±100 for the full control effect; nearly all actives have a fitted effect of over 60% in size
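Cytotoxicity via CellTiter-Glo luminescence after 72 h compound exposure at 37 degrees C. Cells: drug-selected KB-V1 line, DMEM phenol-red free plus 10% FBS. Compounds tested at multiple concentrations; normalized data fitted to concentration-effect curves.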
MCF10A rereplic: induces DNA re-replication in MCF 10a normal breast cells; MCF 10A DNA re-replication, Hoechst nuclear intensity, 48 h; Potency, µM (top dose mostly 46.1 µM), for inactives: top-dose activity, positive = re-replication, actives largely listed as activators; hit rate 2.9% among 350,000; AID 624296; note: % of control where 0% means no effect; nearly all actives have a fitted effect of over 50% in size
PINK1 modulator: modulators of PINK1 expression; Potency, µM (titrated, usually from 76.6 µM), for the others: at the top dose activation (PINK1 increase), actives largely listed as activators; PINK1 immunofluorescence, high-content cytometry, 24 h; hit rate 0.2% among 410,000; active = well fitted activation curve with a large enough effect; inconclusive = small, poorly fitted or top-dose-only effect; cell line not stated here; note: % of control where 0% means no effect; nearly all actives have a fitted effect of over 65% in size
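Decision-based qHTS: stable cells, 24 h exposure to five compound concentrations, CCCP as control. Fixed cells stained for PINK1 plus nuclear, mitochondrial and cell markers, cytometer read.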
PTAP TSG101 blk: blocks PTAP/TSG101 interaction to inhibit HIV-1 budding; AID 493005; 340,000 tested, under 10 active; Potency, µM (titrated, usually from 115 µM), for the others: at the highest dose activity change, negative = inhibition, actives largely listed as inhibitors; Fluorescence polarization, FITC-PTAP peptide / Tsg101 binding; Q99816; active = well fitted inhibition curve with a large enough effect in the main read-out, with a control signal flat, not every such curve was filed as active; inconclusive = small, poorly fitted or top-dose-only effect, or effect the other way, or a change in a side signal; inactive = no such curve, though single readings can be large or run the other way; note: % of control where 0% means no effect
Target sequence (Q99816 whole entry, looked up): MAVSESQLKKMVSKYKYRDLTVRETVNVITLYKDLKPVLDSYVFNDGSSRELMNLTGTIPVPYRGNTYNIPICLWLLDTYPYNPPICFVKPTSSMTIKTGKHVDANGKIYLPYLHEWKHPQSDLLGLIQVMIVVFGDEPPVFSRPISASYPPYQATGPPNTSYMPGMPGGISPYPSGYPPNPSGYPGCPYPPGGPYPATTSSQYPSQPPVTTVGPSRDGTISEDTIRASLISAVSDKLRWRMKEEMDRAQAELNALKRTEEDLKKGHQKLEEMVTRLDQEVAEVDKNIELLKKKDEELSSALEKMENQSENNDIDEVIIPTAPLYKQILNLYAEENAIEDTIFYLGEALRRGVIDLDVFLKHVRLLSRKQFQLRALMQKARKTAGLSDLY
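Compounds were pin-transferred onto Tsg101 binding domain (10 uM final) in HEPES pH 7.5 buffer, then FITC-PTAP peptide was added at 50 nM final. After 20 min at RT, polarization reported peptide displacement across a qHTS concentration series.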
KB-3-1 tox: KB-3-1 parental cell cytotoxicity | KB-3-1 viability, CellTiter-Glo ATP luminescence, 72 h | Potency, µM (titrated, usually from 46.1 µM), most hits filed as cytotoxic | hit rate 1.4% among 400,000 | AID 1347075; note: % is set by controls: 0 for no effect and ±100 for the full control effect; nearly all actives have a fitted effect of over 60% in size
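Cytotoxicity in the drug-sensitive parental line KB-3-1 was scored as loss of CellTiter-Glo luminescence following 72 h incubation with compound. Values come from curve fitting of normalized concentration-response data.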
SW480 rerep: inducers of DNA re-replication in SW480 colon cancer cells | SW480 DNA re-replication, Hoechst DNA content imaging, 48 h | hit rate 1.8% among 340,000 | AID 624297 | Potency, µM (doses to about 46.1 µM), for the others: top-dose re-replication activation, hits mostly activators; note: % of control where 0% means no effect; nearly all actives have a fitted effect of over 55% in size
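Per well, 250 cells were exposed to pinned compound for 48 hr. Nuclear DNA was visualised with Hoechst (40 min, 37 C) and total object intensity recorded by fluorescence scanning.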
* marks the source's active call; other numbers are inactive results; i = inactive; ? = inconclusive; . = no result shown; [ ] = dose if it differs, or a comment. This is a sample that favours compounds with a hit; in the whole collection about 6.8% have one here. Unless noted, calls come from the whole dose curve; as a rule, active = well fitted curve in the direction sought with a large enough effect; inconclusive = small, poorly fitted or top-dose-only effect, or another doubt; inactive = no such curve, though single readings can be large; an effect the other way counts as inactive or inconclusive. Potency is the fitted concentration of half-maximal effect.

SMILES | KB-V1 cytotox | MCF10A rereplic | PINK1 modulator | PTAP TSG101 blk | KB-3-1 tox | SW480 rerep
CC(C)(C)C(=O)Cn1c(=O)n(CCCCCC(=O)NCc2ccc3c(c2)OCO3)c(=O)c2sccc21 | . | . | 0.3% | . | . | .
O=C(NC[C@@H]1CCCN2CCCC[C@H]12)c1cnn(-c2nccc(-c3ccco3)n2)c1C1CC1 | . | . | 0.5% | . | . | .
CCC(=O)Nc1ccc(N2CCCCC2)cc1 | i | 5.9% | 0.0%[38.3 µM] | 1.0% | i | -3.4%
COc1ccccc1NC(=O)Cn1c(=O)n(-c2cccc(C(C)=O)c2)c(=O)c2c3c(sc21)CN(C(C)=O)CC3 | i | . | 1.9% | . | i | .
CC1=CC(=C2C(=O)c3ccccc3C2=O)C=C(C)N1C | i | 13.8% | 0.7% | 2.3% | i | 3.3%
CN(CC(=O)Nc1ccc(F)cc1)c1ccc(S(=O)(=O)N2CCCCC2)cc1[N+](=O)[O-] | 13µM* | -2.9% | 2.9% | -5.1% | i | .
Cc1ccc(C(C)C)c(OCC(=O)N2CCC(c3nc4ccccc4o3)CC2)c1 | . | . | 1.3% | . | . | .
O=C(Nc1ccc(Cl)cc1)Nc1ccccc1C(=O)O | i | 24.6% | -1.4% | -5.9% | i | ?
COc1ccc(Cl)cc1NC(=O)Cn1nc(Cc2ccncc2)c2ccccc2c1=O | . | . | 1.3% | . | . | .
CCOC(=O)C1=C(CC)Nc2ccccc2N=C1NC(=O)Nc1ccc(Cl)c(Cl)c1 | i | 6.51µM* | ? | 2.3% | ? | ?
O=C(Cc1ccc(-n2cccc2)cc1)NCc1cccs1 | 1.16µM* | ? | 11.7% | 1.3% | 1.64µM* | ?
O=C(CSc1nc2ccccc2s1)N1c2ccccc2Sc2ccccc21 | 20.6µM* | ? | -1.3% | 0.8% | ? | 4.5%
Cc1ccc2c(CNCCc3ccco3)c(C(=O)O)n(Cc3ccc(F)cc3)c2c1 | ? | . | -0.1% | . | ? | .
COc1ccccc1N(Cc1ccccc1)S(=O)(=O)c1cc(C(=O)O)ccc1Cl | i | 18.4µM* | 2.6% | -3.6% | i | 1.8%
O=C(CCl)N1CCN(S(=O)(=O)c2ccc3ccccc3c2)CC1 | ? | 14.6µM* | -4.2% | -11.4% | ? | ?
COC(=O)c1ccc(Cl)c(NS(=O)(=O)c2ccc3c(c2)OCCO3)c1 | 9.2µM* | ? | 12.6% | -6.0% | 5.8µM* | 18.4µM*
COc1cc2ncc(C(=O)c3ccc(C)cc3)c(N3CCCCC3)c2cc1OC | i | . | 2.1% | . | i | .
CCOCCCNC(=O)CN1C(=O)/C(=C/c2ccccc2)Sc2ccccc21 | 14.6µM* | 0.0% | 3.1% | -3.7% | i | -0.8%
OCCN(CC(O)Cn1ccc2ccccc21)CC(O)Cn1ccc2ccccc21 (stereo unspecified) | 14.6µM* | 27.6% | 3.5% | -0.1% | i | 3.0%
CN(C)c1ncc(C2=C(Cl)C(=O)C(N3CCCC3)=C(Cl)C2=O)s1 | i | ? | 1.4%[38.3 µM] | -7.2% | i | 9.2µM*
Cn1c2ccccc2c(=O)c2c(=O)n(C3CCCCCC3)c(C3CCCCC3)nc21 | ? | ? | 1.9% | -4.6% | ? | 3.6%
Cc1ccc(S(=O)(=O)CCC(=O)NCCN2C(=O)S/C(=C\c3ccccc3)C2=O)cc1 | 11.6µM* | ? | 1.7% | -1.8% | i | -21.7%
COc1ccc(NC(=O)Cn2c(=O)oc3cc(S(=O)(=O)N4CCC(C)CC4)ccc32)c(OC)c1 | i | . | 8.4% | . | ? | .
CCc1nc(Oc2cccc(F)c2)c2oc3ccccc3c2n1 | i | . | 2.2% | . | i | .
CCn1c(N2CCN(S(=O)(=O)CC)CC2)nc2ccccc21 | ? | -6.2% | 4.7% | -0.2% | i | -8.1%
COCCn1c(SCC(=O)Nc2cc(C(C)(C)C)nn2-c2ccccc2)nnc1-c1ccncc1 | 16.4µM* | -69.0% | -3.5% | -2.5% | i | -32.1%
Cc1cc(C)c(NC(=O)COCc2cc(-c3cccs3)on2)c(C)c1 | i | . | 0.5% | . | i | .
